“And” between values parts separate entries of the source, which are not always exact repeats. Equal values may be shown once. Compounds without any hit were thinned out: in the full panel of roughly 79,000, 15% have a hit. Cut-off read from the data, not from the text of the source: active = growth inhibition above about 70%; inactive = the rest.
Legend:
[1] = NCI Yeast Anticancer Drug Screen. Data for the rad50 strain (AID 155);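 note: 0% = growth of vehicle-only cultures of the same strain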; details: S. cerevisiae rad50 strain growth inhibition, hits give high values; at 50.0 µM unless noted
How it was run: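 A DNA repair-deficient yeast mutant serves as the test organism; compound-induced growth inhibition is calculated against vehicle-treated cells.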

[2] = NCI Yeast Anticancer Drug Screen. Data for the mec2-1 strain (AID 157); details: S. cerevisiae mec2-1 strain, hits give high values; at 50.0 µM unless noted
How it was run: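 Compounds were applied to mec2-1 yeast cells. Their growth was then compared with that of vehicle-treated cultures to give growth inhibition.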

[3] = NCI Yeast Anticancer Drug Screen. Data for the sgs1 mgt1 strain (AID 161);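 note: 0% = growth of cultures given vehicle only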; details: S. cerevisiae sgs1 mgt1 strain, hits give high values; at 50.0 µM unless noted
How it was run: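 Yeast cells carrying a defined DNA-repair defect were exposed to test compounds. Growth inhibition was measured relative to vehicle-treated controls.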

[4] = NCI Yeast Anticancer Drug Screen. Data for the cln2 rad14 strain (AID 165);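 note: 0% = growth equal to vehicle treated cultures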; details: S. cerevisiae cln2 rad14 strain, hits give high values; at 50.0 µM unless noted
How it was run: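 Strain: cln2 rad14 yeast, altered in cell cycle control and DNA damage repair. Read-out: growth inhibition vs vehicle.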

[5] = NCI Yeast Anticancer Drug Screen. Data for the bub3 strain (AID 167); details: S. cerevisiae bub3 mutant strain, hits give high values; at 50.0 µM unless noted
How it was run: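 Inhibition values come from growth of compound-treated mutant yeast normalised to vehicle-treated controls.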

[6] = NCI Yeast Anticancer Drug Screen. Data for the mlh1 rad18 strain (AID 175); details: S. cerevisiae mlh1 rad18 strain growth inhibition, hits give high values; at 50.0 µM unless noted
How it was run: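 A repair-deficient yeast strain is exposed to test compound, and growth is scored relative to vehicle-treated controls.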

Measured: growth inhibition

CCSC(SCC)C(NC(C)=O)C(O)C(O)C(O)CO (stereo not given)
inactive: [1] 28.7% | [2] 3.45% | [3] 3.7% | [4] 12.7% | [5] 15.2% | [6] 21.4%

CC[N+](CC)(CC)CCOC(=O)c1cc(OC)c(OC)c(OC)c1
inactive: [1] -16.4% | [2] -20.4% | [3] -2.35% | [4] 15.4% | [5] 4.1% | [6] -0.6%

C=C1C(=O)OC2/C=C(\C)C(O)/C=C\C(C)(O)CC(OC(=O)/C(C)=C/C)C12 (stereo not given)
inactive: [1] -18% | [2] -37.6% | [3] -3.15% | [4] -2% | [5] -34.8% | [6] -26.8%

OCC12OCC(C=CC1O)O2 (stereo not given)
inactive: [1] -13.2% | [2] 17.1% | [3] -4.65% | [4] 1.2% | [5] -0.15% | [6] -8.5%

Nc1c(Cl)ccc2c(Cl)ccnc12
inactive: [1] -1.15% | [2] -9.55% | [3] -7.2% | [4] -21.1% | [5] -9.55% | [6] 7.55%

CN(C(=O)Cc1ccccc1)n1cn[n+](CC(=O)OC(C)(C)C)c1
inactive: [1] -3.65% | [2] -13.6% | [3] -12.4% | [4] -8.35% | [5] -24.6% | [6] -23.6%

CC(Cl)(c1ccccc1)C1OCCO1 (stereo not given)
inactive: [1] 1.75% | [2] 19.9% | [3] 8.1% | [4] -20.9% | [5] -5.9% | [6] -1.5%

NNC(=O)c1nc2ccccc2s1
inactive: [1] 18.1% | [2] 4.75% | [3] -8.3% | [4] 5.95% | [5] 8.95% | [6] 20.6%

Nc1ccc(OCc2ccccc2)cc1[N+](=O)[O-]
inactive: [1] 6.4% | [2] -30.8% | [3] 11.3% | [4] 14.5% | [5] -4.45% | [6] 21%

CCOC(=O)C(=CNC(=S)N=Nc1c(O)[nH]c2ccccc12)C(=O)OCC
inactive: [1] -58.4% | [2] -69.2% | [3] -45% | [4] 2.85% | [5] -36.9% | [6] -25.8%

CC1(C)COC(=S)N1
inactive: [1] -3% and -28.6% | [2] 6.85% and -21.8% | [3] 0.5% and -14.8% | [4] 11.4% and -25.3% | [5] 9.55% and -26.9% | [6] 19.1% and -27.2%

CNC(=O)C(C(=O)NC)c1ccccc1
inactive: [1] 8.05% | [2] -4.65% | [3] -1.15% | [4] -18.5% | [5] -2.9% | [6] 10.8%

CC(=O)Oc1cc(OC(C)=O)c2c(OC(C)=O)c3c(OC(C)=O)cc(C)cc3cc2c1
inactive: [1] 40.5% | [2] 19.8% | [3] 39.5% | [4] 31.6% | [5] 9.3% | [6] 20.1%

OC1CSc2nc3ccccc3n2C1 (stereo not given)
inactive: [1] 17.6% | [2] 9.25% | [3] 12.3% | [4] 9.7% | [5] 20.8% | [6] 38.9%

O=c1[nH]nc(-c2ccccc2)nc1/C(=N\Nc1ccccc1)c1ccccc1
inactive: [1] 15.5% | [2] -12.3% | [3] 1.05% | [4] 0.85% | [5] 12.5% | [6] 14.7%

CCOC(=O)c1[nH]c(=O)[nH]c(=O)c1[N+](=O)[O-]
inactive: [1] 0.4% | [2] -3.75% | [3] 7.15% | [4] 3.4% | [5] -11.9% | [6] -2.3%

CC(C)C(=O)OC1(CC2CCCCN2C)CCCCC1 (stereo not given)
inactive: [1] -3.2% | [2] 13.7% | [3] 3.95% | [4] -5.8% | [5] 5.3% | [6] 6.85%

CC(=O)[CH-]C(=O)c1ccccc1.CC(=O)[CH-]C(=O)c1ccccc1.CC1(C)OCC(C2OC3OC(C)(C)OC3C2[O-])O1.CC1(C)OCC(C2OC3OC(C)(C)OC3C2[O-])O1.[Ti+4] (stereo not given)
inactive: [1] 29.9% | [2] 5.65% | [3] 14.8% | [4] 14.9% | [5] 27.9% | [6] 20.2%

Cc1nn(C)c(N)c1C#N
inactive: [1] -15.9% and 8% | [2] -11.7% and 5.95% | [3] -24.6% and 3.6% | [4] 0.3% and 26.9% | [5] -8.45% and -6.5% | [6] -18.2% and -7.45%

Cc1ccc2c(c1)C(C(=O)N[C@@H]1C(=O)N3[C@@H]1SC(C)(C)[C@@H]3C(=O)O)OCCC2 (stereo not given in full)
inactive: [1] -5.1% | [2] -12.3% | [3] 16.2% | [4] 2.45% | [5] 0.65% | [6] -68.4%
